About 2,000 (36%) of roughly 5,500 compounds were called active. Roughly 18% stayed inconclusive and do not appear here. Rule as the data show it: active = normalized growth mostly below about 0.91 (no sharp cut-off); inconclusive = no clear call, values can overlap the other calls; inactive = mostly above about 0.92. This is one part of the list.
Assay: chemical genetic growth profiling, strain panel (AID 1159580);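 also: tested at 20 µM; growth read once vehicle control cultures reached saturation at 30 °C; 1 = growth at the plate median or of vehicle wells; lower values mean less growth of the strain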
Details: S. cerevisiae deletion strains, growth OD

Measured: normalized growth

CCCC1O[C@@H]2C[C@H]3[C@@H]4CCC5=CC(=O)C=C[C@]5(C)[C@H]4[C@@H](O)C[C@]3(C)[C@]2(C(=O)CO)O1 (stereo not given in full)
inactive: locus YAL040C, strain CLN3, active compounds read low 1.06 | locus YCL061C, strain MRC1 (second series), active compounds read low 0.998 | locus YER002W, strain NOP16, active compounds read low 1.01 | locus YGR078C, strain PAC10, active compounds read low 1.02 | locus YMR263W, strain SAP30, active compounds read low 1 | locus YNL153C, strain GIM3, active compounds read low 0.982 | locus YNL175C, strain NOP13, active compounds read low 0.994 | locus YNL197C, strain WHI3, active compounds read low 0.974 | locus YNL224C, strain SQS1, active compounds read low 1.01 | locus YOR083W, strain WHI5 (second series), active compounds read low 0.992

Source: PubChem BioAssay AID1159580 (chemical genetic matrix, 2015)
